Screens from PubChem.
Shown are actives, neighbours in structure and some others; about 7.4% of the full set was active somewhere.
HEK293 viab: GF-AFC viability counterscreen for inhibitors of alpha-synuclein gene (SNCA) expression. HEK-293-SNCA-luc viability, GF-AFC fluorescence, 24 h. Potency, µM (titrated, usually from 57.1 µM), for inactives: at the highest dose activity change, negative = cytotoxicity, actives largely listed as cytotoxic. 0.12% of 150,000 active;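 note: 0% = DMSO-treated cells and -100% = medium-only wells without cells; nearly all actives have a fitted effect of over 30% in size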
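HEK-293-SNCA-luc cells (1500/well) plated 24 h, then exposed 24 h to a dilution series; GF-AFC added 30 min at 37C, fluorescence 405/540 nm; normalised to medium-only and DMSO wells, Hill fit.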
3T3 cytotox: Cytotoxic Profiling in NIH 3T3 Cell Line of Diverse Libraries Using Quantitative High-Throughput Screening. 4.3% of 94,000 active. AID 1345082, 2018. Potency, µM (series often up to 96.7 µM), inactives show at the top dose activity change, negative = cytotoxicity, actives largely listed as inhibitors. NIH 3T3 viability, CellTiter-Glo ATP luminescence, 48-72 h; note: nearly all actives have a fitted effect of over 55% in size
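Cytotoxicity is measured as loss of cellular ATP: NIH 3T3 cells (400/well) are exposed to compound for 48 or 72 hr at 37 °C, then CellTiter-Glo luminescence is imaged after 10 min at room temperature.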
FLuc inh: Firefly luciferase inhibition profiling of diverse chemical library using quantitative high-throughput screening; Luciferin 4-monooxygenase (Photinus pyralis), P08659; Potency, µM (doses to about 115 µM), usual class: inhibitors; purified P. pyralis luciferase, luminescence, biochemical; AID 1347043, 2019; 2.5% of 76,000 active; note: nearly all actives have a fitted effect of over 65% in size
Target sequence (P08659 whole entry, looked up): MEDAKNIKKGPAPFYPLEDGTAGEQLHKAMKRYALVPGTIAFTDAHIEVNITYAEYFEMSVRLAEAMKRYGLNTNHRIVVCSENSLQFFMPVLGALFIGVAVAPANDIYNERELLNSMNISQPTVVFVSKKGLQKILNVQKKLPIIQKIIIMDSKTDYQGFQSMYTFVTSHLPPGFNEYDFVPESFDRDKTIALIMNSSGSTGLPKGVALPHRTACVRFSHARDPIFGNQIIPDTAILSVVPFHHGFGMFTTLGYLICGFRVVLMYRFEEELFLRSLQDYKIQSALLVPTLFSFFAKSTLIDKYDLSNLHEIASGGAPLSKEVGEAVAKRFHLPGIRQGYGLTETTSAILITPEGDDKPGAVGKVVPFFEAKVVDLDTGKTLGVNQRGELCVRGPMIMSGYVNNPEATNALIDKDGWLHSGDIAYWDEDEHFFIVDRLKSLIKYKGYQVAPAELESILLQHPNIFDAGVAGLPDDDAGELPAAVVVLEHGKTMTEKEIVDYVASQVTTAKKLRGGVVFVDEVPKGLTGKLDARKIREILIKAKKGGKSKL
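FLuc 10nM, D-luciferin 10uM, ATP 10uM, Mg acetate 10mM, Tris acetate pH 7.5, Tween/BSA; cpd qHTS; enzyme added last; CCD luminescence.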
SNCA expr inhib: Primary qHTS assay for inhibitors of alpha-synuclein gene (SNCA) expression | Potency, µM (highest dose often 57.2 µM), for inactives: top-dose activity change, negative = inhibition, hits mostly inhibitors | 0.17% of 140,000 active | AID 1671194, 2021 | HEK-293 SNCA-luciferase knock-in, luminescence, 24 h;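 note: plate controls were DMSO cells for no effect and cell-free wells for full effect; nearly all actives have a fitted effect of over 45% in size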
hNpr1 antagonist: Natriuretic polypeptide receptor (hNpr1) antagonism - Primary qHTS; Atrial natriuretic peptide receptor 1 (Homo sapiens), P16066; HEK293 hNpr1 GloSensor cGMP, ANP-stimulated luminescence; Potency, µM (doses to about 46.3 µM), inactives show at the highest dose activity change, negative = inhibition, usual class: inhibitors; 1.6% of 76,000 active; AID 1347048, 2019; calls by dose curve; note: nearly all actives have a fitted effect of over 60% in size
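Compound pre-incubated 30 min at room temperature on GloSensor-loaded HEK293 cells stably carrying hNpr1 and the pGS-40F cGMP biosensor. Stimulation uses hNppA at 0.1 nM final; luminescence is taken at baseline and 20 min post-agonist.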
HEK293 tox: Cytotoxic Profiling in HEK 293 Cell Line of Diverse Libraries Using Quantitative High-Throughput Screening; 6.6% of 94,000 active; Potency, µM (highest dose often 115 µM), without a hit: top-dose activity change, negative = cytotoxicity, hits mostly inhibitors; HEK 293 viability, ATP luminescence (CellTiter-Glo), 48-72 h; AID 1345083, 2018; note: nearly all actives have a fitted effect of over 60% in size
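Cytotoxicity was scored by loss of ATP-coupled luminescence (CellTiter-Glo) in HEK 293 cells. Compound treatment ran 48 or 72 hr at 37 degree Celsius, 5% CO2, 95% humidity.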
Active calls of the source: *; i = inactive; ? = inconclusive; nt = not tested or not shown; [ ] = remark or other dose. Unless noted, calls come from the whole dose curve; as a rule, active = well fitted curve in the direction sought with a large enough effect; inconclusive = small, poorly fitted or top-dose-only effect, or another doubt; inactive = no such curve, though single readings can be large; an effect the other way counts as inactive or inconclusive. Unless noted, % is set by controls: 0 for no effect and ±100 for the full control effect; potency is the fitted concentration of half-maximal effect.

SMILES | HEK293 viab | 3T3 cytotox | FLuc inh | SNCA expr inhib | hNpr1 antagonist | HEK293 tox
O=C(Nc1ccc2c(N3CCCC3)ncnc2c1)c1ccccc1Cl | -20.3% | 25.1µM* | ? | -14.6% | 0.0% | ?
c1ccc(CN2CCC[C@H]2c2nc(-c3ccc(OC4CCCCC4)nc3)no2)nc1 | -10.2%[87.6 µM] | 44.7µM* | ? | 78.7%[87.6 µM] | ? | 63.1µM*
CCC1Oc2ccc(NC(=O)Cc3ccccc3)cc2CN(Cc2ccc3c(c2)OCO3)C1=O (stereo not given) | -0.2% | ? | i | -8.2% | -15.2% | 35.5µM*
COc1cccc(-c2ccc(C(=O)N3CCC(NC(=O)C(C)(C)C)CC3)cc2)c1 | 1.5%[12.5 µM] | 39.8µM* | nt | 0.3% | nt | ?
O=C(Cc1cccs1)NC1CCCc2c1[nH]c1c(Cl)cccc21 (stereo not given) | -3.2% | 31.6µM* | i | ? | -8.3% | ?
CN(C)c1cccc(Nc2cc3c(cn2)CN(Cc2ccccc2)CCN3)c1 | ? | 44.7µM* | 22.4µM* | 61.0%[87.6 µM] | ? | 28.2µM*
O=C(NCc1ccccc1)c1nc2c(o1)CCN(Cc1c(F)cccc1F)CC2 | 5.6%[87.6 µM] | ? | i | 1.0%[87.6 µM] | 3.3%[70.6 µM] | -27.7%[172 µM]
COc1ccc(-c2ccc3ncc(Nc4ccnc(N5CCOCC5)c4)n3n2)cc1OC | -18.0%[87.6 µM] | 44.7µM* | ? | 34.7%[87.6 µM] | 3.5%[70.6 µM] | ?
Cn1cc(CNC(=O)C[C@@H]2C[C@H]3O[C@H](CNC4CCOCC4)[C@@H](O)[C@H]3O2)cn1 | 7.5%[87.6 µM] | i | i | -4.8%[87.6 µM] | 5.2%[70.6 µM] | 4.3%[172 µM]
COc1cc(CN2Cc3ccccc3C2)ccc1OCC(O)CN1CCOCC1 (stereo not given) | 7.6% | -3.1% | i | 7.3% | 2.9% | -9.5%
COc1ccc(Nc2ccnc(N3CCC(NC(=O)Cc4cccc(Cl)c4)CC3)n2)cc1 | ? | 20µM* | nt | -15.5% | nt | 25.1µM*
O=C(Nc1ccccc1)N1CCCC1Cc1noc(-c2ccccc2)n1 (stereo not given) | -22.5% | ? | nt | 5.0% | nt | ?
CCC1Oc2ccc(NC(=O)c3cccc(OC)c3)cc2CN(Cc2ccccc2)C1=O (stereo not given) | -2.2% | ? | i | 3.7% | -23.0% | 44.7µM*
O=C(Cc1ccc(F)cc1)N1CCCC(c2nn(-c3ccccn3)c(=O)[nH]2)C1 (stereo not given) | -8.4% | -4.4% | nt | -6.3% | nt | 2.7%
CCOc1ccc(NC(=O)Cn2c(N3CCc4ccccc4C3)nc(C)cc2=O)cc1 | -13.1% | 31.6µM* | i | -22.7% | -12.2% | 39.8µM*
CC(C)C[C@H](NC(=O)[C@H](Cc1ccccc1)NC(=O)c1cnccn1)B(O)O | ? | nt | nt | 0.0482µM* | nt | nt
CCCNC(=O)C(NC(=O)CC(C)C)C1CCN(C(=O)c2ccc3c(c2)OCO3)CC1 (stereo not given) | 12.0% | -16.9% | i | -12.6% | -2.1% | -11.5%
O=C(c1nc(-c2cccnc2)c2ccccn12)N1CCOCC1 | -6.2%[87.6 µM] | -14.0%[138 µM] | nt | -9.4%[87.6 µM] | nt | 3.3%[172 µM]
O=C(C[C@H]1NC(=O)c2ccccc2NC1=O)Nc1n[nH]c(CCC2CCCC2)n1 | 0.0% | ? | i | -21.8% | 1.0% | ?
Fc1ccccc1-c1noc(-c2nc(-c3ccccc3F)no2)n1 | 0.1% | i | i | 36.7% | 3.4% | -5.7%
COc1cccc(C(=O)N2CCCn3ccnc3C2C(C)C)c1OC (stereo not given) | 2.5% | -8.6% | i | -2.1% | 0.7% | -8.6%
Cc1ccc(CN2CCCC(c3nn(-c4ccc(Cl)cc4)c(=O)[nH]3)C2)cc1 (stereo not given) | 10.8% | ? | i | 1.0% | -26.0% | 35.5µM*
COC(=O)[C@H](Cc1ccc(OC)cc1)NC(=O)[C@H]1CN(C(C)=O)CCN1S(=O)(=O)c1ccccc1 | -1.4% | 44.7µM* | i | 2.1% | 3.0% | i
COCCc1nc(-c2cnc(C3CC3)nc2)n(-c2ccc(F)cc2F)n1 | 0.1% | 89.1µM* | i | -23.5% | 1.3% | ?
N#Cc1ccc(S(=O)(=O)N2CC(C(=O)NC3CCCCC3)C3(CCOCC3)C2)cc1 (stereo not given) | -12.1% | 2.0% | i | -23.9% | 4.6% | 0.7%
SMILES | HEK293 viab | 3T3 cytotox | FLuc inh | SNCA expr inhib | hNpr1 antagonist | HEK293 tox
Cc1c(-c2ccccc2)[nH]c2c(CNC(=O)CCc3nncn3C)cc(Cl)cc12 | -18.2% | ? | 22.4µM* | 39.4% | -0.8% | ?
COc1ccc(OC)c(CNC(=O)C2COc3ccccc3C2)c1 (stereo not given) | 15.4% | nt | nt | 11.9% | nt | nt
COc1ccccc1-c1[nH]nc2ncc(C(=O)NCCc3ccccn3)nc12 | ? | ? | i | 2.4%[87.6 µM] | -1.9%[70.6 µM] | 63.1µM*
O=C(c1ncn[nH]1)N1C[C@@H](COCC2CC2)[C@H](c2ccccn2)C1 | -24.1% | -12.3% | i | 0.794µM* | 2.8% | ?
CCS(=O)(=O)NCCc1ncc(C)n1CCOC | 5.5% | i | i | ? | 4.1% | 2.2%
O=C1NC2(CCCN([S+](=O)([O-])c3cccc(C(F)(F)F)c3)C2)COc2ccccc21 (stereo not given) | -0.6% | -4.2% | i | 8.6% | -2.1% | 2.1%
COc1ccc(CCNC(=O)c2c(C)noc2-c2ccccc2Cl)cc1 | 4.9% | -20.9% | i | 1.4% | -12.8% | ?
Cc1ccc(CN2CC(Oc3ccccc3C(=O)NC3CC3)C2)cc1 | -25.5% | ? | i | 14.9% | -1.7% | ?
CC(=O)c1cccc(NC(=O)c2cnc(-c3ccccc3)nc2-c2ccncc2)c1 | -12.0% | -27.5% | i | -16.3% | -15.1% | ?
O=C(NCCCn1ccnc1)c1ccc(C2CCCNC2)cc1 (stereo not given) | 0.0% | i | i | 0.3% | 3.9% | 0.5%
CCn1nccc1C(=O)N1C[C@@H](Oc2cccnc2)C[C@H]1C(=O)NC1CC1 | 3.9% | -12.9% | i | -8.4% | 1.1% | -25.0%
Cc1ccccc1Nc1cc2c(nc1-c1ccccc1)nc(C(=O)NCCN(C)C)n2C | ? | 31.6µM* | i | -19.3%[87.6 µM] | 1.7%[70.6 µM] | 39.8µM*
CC(=O)Nc1ccc(CN2C(=O)OC3(CCN(C(=O)c4scnc4C)CC3)C2(C)c2ccccc2)cc1 (stereo not given) | 11.5% | ? | i | 15.8% | -10.7% | -1.4%
